An excerpt weighted towards active compounds, which were near 1.3% of everything screened.
TcdB GH inh: blocks C. difficile toxin B glycohydrolase activity; P18177; TcdB glycohydrolase enzymatic assay, plate reader; inhibition, % at 9.99 µM; 350,000 tested, 0.24% active; AID 652162; in the data active = inhibition above about 10%
Target sequence (P18177 whole entry, looked up): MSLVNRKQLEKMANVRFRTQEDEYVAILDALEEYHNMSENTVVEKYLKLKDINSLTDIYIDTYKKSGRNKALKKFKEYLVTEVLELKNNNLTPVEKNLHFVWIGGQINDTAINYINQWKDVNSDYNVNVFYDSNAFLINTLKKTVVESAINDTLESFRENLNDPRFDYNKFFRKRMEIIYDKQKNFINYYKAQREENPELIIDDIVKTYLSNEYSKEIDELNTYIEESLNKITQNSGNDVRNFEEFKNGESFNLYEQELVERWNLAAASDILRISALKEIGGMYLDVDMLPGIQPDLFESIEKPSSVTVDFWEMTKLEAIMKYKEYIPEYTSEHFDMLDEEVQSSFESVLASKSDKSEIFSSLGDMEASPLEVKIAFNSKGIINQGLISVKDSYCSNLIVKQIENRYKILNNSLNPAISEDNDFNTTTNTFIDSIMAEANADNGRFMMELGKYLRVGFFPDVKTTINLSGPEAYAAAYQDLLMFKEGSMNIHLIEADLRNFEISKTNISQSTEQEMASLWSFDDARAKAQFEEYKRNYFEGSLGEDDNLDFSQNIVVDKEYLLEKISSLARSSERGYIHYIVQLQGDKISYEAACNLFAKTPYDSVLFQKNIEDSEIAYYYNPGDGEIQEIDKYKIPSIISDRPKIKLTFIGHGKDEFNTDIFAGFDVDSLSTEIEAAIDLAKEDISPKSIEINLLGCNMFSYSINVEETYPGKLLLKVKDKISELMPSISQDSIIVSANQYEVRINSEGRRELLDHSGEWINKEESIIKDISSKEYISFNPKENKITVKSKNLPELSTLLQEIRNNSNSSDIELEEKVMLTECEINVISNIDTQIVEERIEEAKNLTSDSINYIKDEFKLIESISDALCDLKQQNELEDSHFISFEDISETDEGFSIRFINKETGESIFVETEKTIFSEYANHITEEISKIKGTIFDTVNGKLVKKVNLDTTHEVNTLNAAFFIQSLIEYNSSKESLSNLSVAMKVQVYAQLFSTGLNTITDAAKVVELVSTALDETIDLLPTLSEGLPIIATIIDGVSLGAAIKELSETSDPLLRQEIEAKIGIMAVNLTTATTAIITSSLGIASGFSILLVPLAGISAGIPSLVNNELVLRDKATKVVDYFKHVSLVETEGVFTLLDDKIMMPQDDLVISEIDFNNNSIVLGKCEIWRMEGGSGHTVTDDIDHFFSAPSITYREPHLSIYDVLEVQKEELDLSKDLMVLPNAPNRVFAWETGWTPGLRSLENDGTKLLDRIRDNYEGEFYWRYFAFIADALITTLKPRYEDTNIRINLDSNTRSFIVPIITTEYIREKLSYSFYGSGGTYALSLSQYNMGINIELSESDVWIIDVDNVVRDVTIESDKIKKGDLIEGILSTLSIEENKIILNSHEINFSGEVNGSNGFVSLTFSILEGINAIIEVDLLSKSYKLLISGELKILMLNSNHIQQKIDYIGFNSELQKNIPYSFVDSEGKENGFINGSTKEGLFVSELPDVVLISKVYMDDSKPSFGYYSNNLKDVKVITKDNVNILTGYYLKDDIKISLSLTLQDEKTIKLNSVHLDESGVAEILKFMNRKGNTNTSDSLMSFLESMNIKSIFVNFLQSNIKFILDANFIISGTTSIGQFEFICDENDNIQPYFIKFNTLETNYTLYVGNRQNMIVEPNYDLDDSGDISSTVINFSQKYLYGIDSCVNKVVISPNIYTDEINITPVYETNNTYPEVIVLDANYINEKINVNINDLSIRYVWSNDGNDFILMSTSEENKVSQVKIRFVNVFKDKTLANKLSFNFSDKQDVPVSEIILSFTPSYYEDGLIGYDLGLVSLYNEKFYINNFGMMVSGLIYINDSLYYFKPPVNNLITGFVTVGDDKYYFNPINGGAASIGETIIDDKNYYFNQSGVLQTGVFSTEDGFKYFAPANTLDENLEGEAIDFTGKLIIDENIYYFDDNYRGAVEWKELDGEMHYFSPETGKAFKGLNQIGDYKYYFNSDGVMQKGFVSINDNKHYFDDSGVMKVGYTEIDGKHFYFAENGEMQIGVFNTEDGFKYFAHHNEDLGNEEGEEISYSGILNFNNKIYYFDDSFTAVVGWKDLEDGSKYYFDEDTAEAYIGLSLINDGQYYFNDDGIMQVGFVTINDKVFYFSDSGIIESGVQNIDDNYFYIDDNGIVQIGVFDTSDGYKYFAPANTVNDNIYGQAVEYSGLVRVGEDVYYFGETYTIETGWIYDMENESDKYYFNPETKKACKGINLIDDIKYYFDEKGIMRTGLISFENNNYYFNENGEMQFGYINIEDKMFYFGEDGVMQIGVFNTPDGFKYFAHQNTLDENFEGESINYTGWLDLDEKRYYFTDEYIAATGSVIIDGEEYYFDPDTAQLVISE
Vc quorum ag: induces V. cholerae light production without autoinducers | 350,000 tested, 0.16% active | AID 588436 | V. cholerae BH1578 lux reporter, luminescence, 6 h | activation, % at 18.7 µM; in the data active = activation mostly above about 9.7%, no sharp cut-off
VHR inh abs: DUSP3 (human) phosphatase inhibition. P51452. recombinant VHR phosphatase, pNPP absorbance. inhibition, % at 13.3 µM. 290,000 tested, 0.52% active. AID 1654; in the data active = inhibition above about 50%
SARS 3CLpro inh: SARS-CoV 3CLpro protease inhibition. P0C6X7. recombinant SARS-CoV 3CLpro, quenched FRET peptide cleavage. inhibition, % at 6 µM. 290,000 tested, 0.14% active. AID 1706; in the data active = inhibition above about 12%
CCHF vOTU inh-1: blocks the CCHF virus ovarian tumor domain protease; CCHFV vOTU protease, Pep-AMC fluorescence; inhibition, % at 11.5 µM; 370,000 tested, 0.55% active; AID 651958
PriA SSB inh: inhibitors of Klebsiella pneumoniae PriA binding to SSB C-terminal tail; AID 1272365; inhibition, % at 33 µM; AlphaScreen SSBct-PriA binding, biotinylated peptide; 430,000 tested, 0.6% active; in the data active = inhibition mostly above about 37%, no sharp cut-off; inactive = mostly below about 20%
CCHF vOTU inh-2: CCHFV vOTU protease inhibition, confirmation | shares compounds with CCHF vOTU inh-1 | Recombinant CCHFV vOTU, Pep-AMC fluorescence | inhibition, % at 11.5 µM | 1,900 tested, 17% active | AID 686976
Large screens that a line does not name were inactive (follow-up assays come after a bar, where shown). Cut-off read from the data, not from the text of the source, unless noted: active = inhibition above about 30%; inactive = the rest.

COc1cc(NCCCCC(C)N)c2nccc(C)c2c1 (stereo unspecified)	CCHF vOTU inh-1 57 (no result: VHR inh abs, SARS 3CLpro inh, PriA SSB inh) | CCHF vOTU inh-2 45
Nc1cc2c(cc1Br)[nH]c(=O)c1ccccc12	CCHF vOTU inh-1 101 (no result: VHR inh abs, SARS 3CLpro inh) | CCHF vOTU inh-2 84
CCCCCCCCN1C(=O)[C@@H](CC(=O)NCc2ccc(C)o2)C[C@@]2(C(=O)OC)C1=C[C@H](C1CCCC1)O[C@@H]2C	CCHF vOTU inh-1 30 (no result: Vc quorum ag, VHR inh abs, SARS 3CLpro inh, PriA SSB inh) | CCHF vOTU inh-2 inactive
COc1ccccc1N(/N=C1\Sc2ccccc2C1=O)C(C)=O	CCHF vOTU inh-1 31.6 (no result: PriA SSB inh) | CCHF vOTU inh-2 inactive
Cc1ccc(NC2=C(NCCO)C(=O)c3ccccc3C2=O)cc1	CCHF vOTU inh-1 114.8 (no result: TcdB GH inh) | CCHF vOTU inh-2 42.0
COC(=O)c1ccc2c(=O)n(CCC(=O)N3CCOCC3)c(=S)[nH]c2c1	none (no result: TcdB GH inh, Vc quorum ag, VHR inh abs, SARS 3CLpro inh, CCHF vOTU inh-1)
COc1c[nH]c(C(=O)O)cc1=O	none (no result: TcdB GH inh, Vc quorum ag, VHR inh abs, SARS 3CLpro inh, CCHF vOTU inh-1)
CCN(CC)C(=O)CSc1nc2c(-c3ccccc3)c[nH]c2c(=O)n1Cc1cccc(OC)c1	none (no result: TcdB GH inh, Vc quorum ag, VHR inh abs, SARS 3CLpro inh, CCHF vOTU inh-1)
CC(C)=NN=C1NC(=O)C(Cc2ccccc2)S1 (stereo unspecified)	none (no result: TcdB GH inh, Vc quorum ag, VHR inh abs, SARS 3CLpro inh, CCHF vOTU inh-1)
CC[C@@H]1C=C(C(=O)O)[C@H](c2ccc(Cl)cc2)N1S(=O)(=O)c1ccc(C)cc1	CCHF vOTU inh-1 32 (no result: VHR inh abs, SARS 3CLpro inh) | CCHF vOTU inh-2 inactive
Cc1ccc(S(=O)(=O)N2[C@@H](c3ccc(Cl)c(Cl)c3)C(C(=O)O)=C[C@H]2CC2CCCC2)cc1	CCHF vOTU inh-1 34 (no result: VHR inh abs, SARS 3CLpro inh) | CCHF vOTU inh-2 inactive
O=C(CSc1ccc(F)cc1)NCc1cncc(-c2cccs2)c1	none (no result: TcdB GH inh, Vc quorum ag, VHR inh abs, SARS 3CLpro inh, CCHF vOTU inh-1)
Oc1ccc(/C=N\Nc2cc(N3CCOCC3)nc(N3CCOCC3)n2)c(O)c1	CCHF vOTU inh-1 42.1 (no result: PriA SSB inh) | CCHF vOTU inh-2 inactive
O=C(O)c1cc(O)c2c(c1)[C@H]([C@H]1c3cc(C(=O)O)cc(O)c3C(=O)c3c(O[C@@H]4O[C@H](CO)[C@@H](O)[C@H](O)[C@H]4O)cccc31)c1cccc(OC3O[C@H](CO)[C@@H](O)[C@H](O)[C@H]3O)c1C2=O (stereo partly specified)	CCHF vOTU inh-1 118.1 (no result: VHR inh abs, SARS 3CLpro inh) | CCHF vOTU inh-2 106.9
O=C(O)c1cccn2cc(-c3ccccc3)nc12	none (no result: TcdB GH inh, Vc quorum ag, VHR inh abs, SARS 3CLpro inh, CCHF vOTU inh-1)
Cc1ccc(O)c(C(=O)c2cnc3c(c2)CN(C)C(=O)N3)c1	none (no result: TcdB GH inh)
O=c1cc(-c2ccc(O)c(-c3c(O)cc(O)c4c(=O)cc(-c5ccc(O)cc5)oc34)c2)oc2cc(O)cc(O)c12	CCHF vOTU inh-1 30 | CCHF vOTU inh-2 inactive
CC(=O)c1ccc(N2CCN(C(=O)C3CCCN(S(=O)(=O)c4cnc[nH]4)C3)CC2)cc1 (stereo unspecified)	CCHF vOTU inh-1 34 (no result: TcdB GH inh) | CCHF vOTU inh-2 inactive
C=CCn1c(O)c(C=NN2CCCCC2c2cccnc2)c(=O)[nH]c1=S (stereo unspecified)	none (no result: TcdB GH inh, Vc quorum ag, VHR inh abs, SARS 3CLpro inh, CCHF vOTU inh-1)
CCn1nc(NS(=O)(=O)c2ccccc2[N+](=O)[O-])c2cc3cccc(C)c3nc21	CCHF vOTU inh-1 32.4 | CCHF vOTU inh-2 inactive
COCc1cc(N2CCN(C(=O)OC(C)(C)C)C[C@H]2C)ccc1N1C[C@@H](C)O[C@@H](C)C1	CCHF vOTU inh-1 35 (no result: Vc quorum ag, VHR inh abs, SARS 3CLpro inh, PriA SSB inh) | CCHF vOTU inh-2 inactive
Cc1c(C)n(C)c2ccc(C(=O)NCCCN3CCCCC3C)cc12 (stereo unspecified)	none
COc1ccc(C(=O)NNC(=O)c2cccn(Cc3ccc(F)cc3)c2=O)cc1OC	none (no result: TcdB GH inh, Vc quorum ag, VHR inh abs, SARS 3CLpro inh, CCHF vOTU inh-1)
COc1ccc(N(/N=C2\Sc3ccccc3C2=O)C(C)=O)cc1	none (no result: TcdB GH inh, PriA SSB inh)
O=C(c1ccc2c(=O)n(-c3ccc(F)cc3)c(SCc3ccccc3F)nc2c1)N1CCOCC1	none (no result: TcdB GH inh, Vc quorum ag, VHR inh abs, SARS 3CLpro inh, CCHF vOTU inh-1)
CCOC(=O)C1CCCN(C(=O)c2cccc(S(=O)(=O)N(Cc3ccccc3)c3ccccc3OC)c2)C1 (stereo unspecified)	CCHF vOTU inh-1 36 (no result: VHR inh abs, SARS 3CLpro inh) | CCHF vOTU inh-2 inactive
CCOC(=O)COc1ccc(S(=O)(=O)N2CCN(c3ccc(OC)cc3)CC2)cc1	CCHF vOTU inh-1 30 | CCHF vOTU inh-2 inactive
Cc1ccc(OCC(=O)NNC(=O)c2cc(S(=O)(=O)N(C)C)ccc2N2CCCC2)cc1	CCHF vOTU inh-1 33 (no result: VHR inh abs, SARS 3CLpro inh, PriA SSB inh) | CCHF vOTU inh-2 inactive
CCN(c1ccccc1)S(=O)(=O)c1ccc(C(=O)Nc2cc(C)nn2C)cc1	none (no result: TcdB GH inh, Vc quorum ag, VHR inh abs, SARS 3CLpro inh, CCHF vOTU inh-1)
O=C(O)c1cc(O)c2c(c1)[C@@H]([C@H]1c3cc(C(=O)O)cc(O)c3C(=O)c3c(O[C@@H]4O[C@H](CO)[C@@H](O)[C@H](O)[C@H]4O)cccc31)c1cccc(OC3O[C@H](CO)[C@@H](O)[C@H](O)[C@H]3O)c1C2=O (stereo partly specified)	CCHF vOTU inh-1 73.2 (no result: VHR inh abs, SARS 3CLpro inh) | CCHF vOTU inh-2 33.2
CCC(=O)N1CCCC(C)(C(=O)Nc2ccc(OC(F)F)cc2)C1 (stereo unspecified)	CCHF vOTU inh-1 31 (no result: VHR inh abs, SARS 3CLpro inh, PriA SSB inh) | CCHF vOTU inh-2 inactive
O=C1C(Cl)=C(NCCCO)C(=O)c2ccccc21	CCHF vOTU inh-1 45.2 (no result: TcdB GH inh) | CCHF vOTU inh-2 48.1
CCOc1ccc(-c2noc(CSc3nc4ccsc4c(=O)n3CCOC)n2)cc1	none (no result: TcdB GH inh, Vc quorum ag, VHR inh abs, SARS 3CLpro inh, CCHF vOTU inh-1)
